SKKanGAS inh: SKKanGAS growth inhibition | S. pyogenes SKKanGAS, kanamycin growth, BacTiter-Glo, 6 h | inhibition, % at 7.5 µM | 300,000 tested, 1.3% active | AID 1662;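 active = mean replicate score, as percent of positive control median, at least 50; inconclusive = mean below 50 but one replicate at or above 50; inactive = mean and every replicate below 50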;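 note: strain carries kanamycin resistance gene driven by streptokinase promoter and grows in 40 µg/ml kanamycin; loss of luminescence reflects streptokinase promoter inhibition or plain growth inhibition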
Mdm2-MdmX inh: disrupts the human Mdm2-MdmX interaction | O15151+Q00987 | SaOS-2 split-luciferase Mdm2/MdmX complementation, luminescence | inhibition, % at 8 µM | 330,000 tested, 3% active | AID 485346;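 active = inhibition of at least 50% at 8 µM in the primary screen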
CSC inhib: blocks cancer stem cells; cancer stem cell-like cells viability, luminescence; inhibition, % at 7.5 µM; 300,000 tested, 1.1% active; in the data active = inhibition above about 75%; inconclusive = no clear call, values can overlap the other calls; tested in HMLE shEcad cells
Calb FLC: affects C. albicans growth with fluconazole. C. albicans CaCi-2 (fluconazole-resistant clinical isolate) + fluconazole, Alamar Blue growth, 48 h. growth inhibition, % (concentration not given with the values). 300,000 tested, 0.57% active;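 active = growth inhibition above about 58% in most replicates, limit read from the data, passing the limit was not always enough; inconclusive = exactly half the replicates above a set limit; inactive = most replicates below a set limit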;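 note: all wells also contain fluconazole at 8 µg/ml as a sub-toxic cotreatment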
MPTP inh: blocks calcium-induced mitochondrial swelling | AID 602449 | 360,000 tested, 1.4% active | inhibition, % at 10 µM | isolated mouse mitochondria, Ca2+ swelling absorbance, 30 min;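 active = inhibition of 50% or more, scaled per plate between neutral and stimulator controls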
Beta cell apopt: blocks beta cell apoptosis | INS-1E cytokine-induced death, ATP luminescence, 48 h; percent of positive-control rescue, neutral wells zero | protection from apoptosis, % (no concentration beside the values) | 300,000 tested, 0.8% active | AID 435005;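 active = Every replicate reaches about 75%, or at least half do and their mean reaches it too, limit read from the data; inconclusive = At least half of replicates reach the limit but their mean does not; inactive = Under half of replicates reach the limit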;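 note: higher means more ATP so stronger rescue from cytokine killing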
Numbers stand for hits; n = inactive; u = inconclusive; x = no result shown. Compounds with a hit are over-represented: about 5.4% of the library has one in this group of screens.

SMILES	SKKanGAS inh	Mdm2-MdmX inh	CSC inhib	Calb FLC	MPTP inh	Beta cell apopt
Cc1nn(CC(=O)NCCCc2ccccc2)c(C)c1[N+](=O)[O-]	n	n	n	86.6	n	n
COc1ccc(NC(=O)c2cc(N3C(=O)C4C5CCC(C5)C4C3=O)ccc2Cl)c(OC)c1 (configuration not stated)	n	n	n	n	n	n
O=C(Nc1ccc([N+](=O)[O-])cc1)c1ccccc1	n	n	n	n	n	n
CCn1cc(C(=O)NCc2ccc3c(c2)OCO3)c(=O)c2cc(F)c(N3CCN(C(=O)c4ccco4)CC3)cc21	53.5	n	n	n	n	n
O=C(NCC1CCCO1)c1onc(CSc2ccc(Cl)cc2)c1C(=O)O (configuration not stated)	n	n	n	n	n	n
CCOC(=O)c1c(NC(=O)c2ccco2)sc2c1CCCC2	n	n	n	n	n	n
CCCn1c(NC(=O)C2CCN(C(=O)c3ccc(F)cc3)CC2)nc2ccccc21	n	n	x	n	n	n
CC1CCCCC1NC(=O)COC(=O)CCC(=O)c1cccs1 (configuration not stated)	x	n	n	x	n	n
Nc1ccc(Nc2ccc([N+](=O)[O-])cc2[N+](=O)[O-])cc1	n	n	n	n	n	102
Cc1cc(C)n(-c2nc(NC(C)(C)C)nc(NC(C)(C)C)n2)n1	111	n	n	n	n	u
O=C(CN1C(=O)COc2ccccc21)NCCCN1CCc2ccccc2C1	n	n	n	101.2	n	n
COc1ccc2sc(-c3ccc(SC)cc3)c(C#CCO)c2c1	x	n	83	x	n	n
O=C(Nc1nnc(-c2cccs2)o1)c1cc(-c2ccccc2)nc2ccccc12	92.1	n	n	n	n	n
Cc1ccc(NS(=O)(=O)c2ccc(C(=O)N3CC(C)CC(C)C3)cc2)cc1 (configuration not stated)	n	n	n	n	n	n
C=CCSc1nc(-c2ccccc2)c2cc(Cl)ccc2n1	56.5	n	n	n	n	n
Cc1ccc(C(=O)NCc2ccccn2)cc1Cl	n	n	n	n	n	n
CCCCNc1nc(Nc2ccc(C)c(Cl)c2)c2cnn(C)c2n1	n	n	82	n	n	n
COc1cc(OC)c(NC(=O)c2sc3ncn(CC(=O)N4CCN(c5ccccn5)CC4)c(=O)c3c2C)cc1Cl	50	n	n	n	n	n
CC(=O)c1ccc(N2CCC(c3cc(-c4ccc(Cl)cc4)n[nH]3)CC2)c([N+](=O)[O-])c1	88.1	n	100.7	n	n	n
Cc1cc(/C=N/NC(N)=S)c(C)n1-c1ccc(Cl)cc1	n	n	n	n	n	n
COC(=O)[C@H](CC(C)C)NC(=O)/C=C/[C@H]1O[C@@H](n2ccc(=O)[nH]c2=O)[C@H](O)[C@@H]1O	x	x	x	x	n	x
CCC(=O)NC(=S)NNC(=O)c1ccc(NC(=O)c2ccccc2)cc1	n	n	n	n	n	n
COc1cccc(/C=C2\Sc3ccc(C(=O)NCc4cccnc4)cc3N(C)C2=O)c1	n	n	n	n	n	n
Cc1nnc(-c2ccc(Oc3ccc(Br)cc3)c([N+](=O)[O-])c2)o1	n	n	139.1	n	n	n
Cc1ccccc1S(=O)(=O)Cc1ccc(C(=O)NCCCOC(C)C)o1	n	n	n	n	n	n
SMILES	SKKanGAS inh	Mdm2-MdmX inh	CSC inhib	Calb FLC	MPTP inh	Beta cell apopt
c1ccc(-c2nnc(-c3ccccn3)nc2NC2CCCCC2)cc1	104	n	n	n	n	96
COc1ccc(Cl)cc1NC(=S)NNC(=O)c1cccnc1	n	n	n	n	n	n
CC(=O)c1ccc(N2CCN(c3ncccn3)CC2)c([N+](=O)[O-])c1	n	n	x	n	n	n
Cc1ncc(CO)c(/C=N/NC(=O)c2cc(Br)ccc2O)c1O	92	n	n	u	n	n
CCOC(=O)c1c(NC(=O)CN2CCN(C)CC2)sc(C(=O)Nc2ccccc2)c1C	n	n	79	n	n	n
CCC(C)C(=O)Nc1nnc(SCC(=O)NC2CCCCC2)s1 (configuration not stated)	n	n	n	n	n	n
O=C(NNc1ccc([N+](=O)[O-])cc1)c1ccccc1Cl	n	n	n	92.1	n	n
O=[N+]([O-])c1cc(S(=O)(=O)N2CCCCCC2)ccc1F	x	x	102	x	n	n
COc1ccccc1NC(=O)Nc1ccc(-n2ccc(C(F)(F)F)n2)cc1	n	n	83.2	n	n	n
CCOC(=O)c1ccc(NC(=S)NCCc2ccc(OC)c(OC)c2)cc1	n	n	n	n	n	n
O=C(/C=C/c1ccc2c(c1)OCO2)Nc1ccc(Cl)cn1	n	n	88	n	n	n
COc1ccc(OC)c(N2CC(O)=C(c3nc4ccccc4s3)C2=N)c1	n	n	n	n	n	n
